A selection: hits, their analogues and other compounds. The true share with any hit is near 11%.
12-hLO inh – inhibitors of human 12-lipoxygenase (ALOX12); P18054; purified 12-hLO, xylenol orange hydroperoxide absorbance; Potency, µM (series often up to 57.1 µM), inactives show at the top dose activity change, negative = inhibition, most hits filed as inhibitors; hit rate 0.12% among 150,000; active = well fitted curve in the direction sought with a large enough effect; inconclusive = small, poorly fitted or top-dose-only effect, or another doubt; inactive = no such curve, though single readings can be large; an effect the other way counts as inactive or inconclusive; note: potency is the fitted concentration of half-maximal effect; nearly all actives have a fitted effect of over 55% in size
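Xylenol orange chromogenic assay: hydroperoxide from 12hLO oxidises Fe(II), giving red-shifted Fe(III)-XO absorbance. Conditions: 150 nM enzyme, 40 uM arachidonic acid, 25 mM Hepes pH 7.0, 0.01% Triton X-100, 30 min, room temperature.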
IMPase cell inh – cell-permeable inhibitors of inositol monophosphatase (IMPase); CHO-M1 cells, IP1 accumulation, HTRF TR-FRET ratio; 120,000 tested, under 10 active; inhibition (IP1 accumulation), % at 46.1 µM; P97697; active = well fitted curve in the direction sought with a large enough effect in the signal ratio, not every such curve was filed as active; inconclusive = small, poorly fitted or top-dose-only effect, or a change in a side signal; inactive = no such curve, though single readings can be large or run the other way; the % refers to the signal ratio;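 note: cells stimulated with carbachol in lithium chloride buffer; plate controls were DMSO basal wells for no effect and reference inhibitor wells for full effect; higher means more IMPase inhibition seen as more IP1 and lower FRET ratio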
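Measured: the HTRF emission ratio (665/620 nm) plus the 620 nm donor channel, each fitted to the Hill equation to give AC50. Cells were CHO-M1 given compounds up to 46 uM and a 30 min carbachol stimulation at 37C.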
HPGD block – blocks human HPGD enzyme activity; Potency, µM, for the others: at the highest dose activity change, negative = inhibition, usual class: inhibitors; hit rate 4.3% among 150,000; purified HPGD, NADH fluorescence kinetic, PGE2 substrate; P15428; note: potency is the fitted concentration of half-maximal effect
Target sequence (P15428 whole entry, looked up): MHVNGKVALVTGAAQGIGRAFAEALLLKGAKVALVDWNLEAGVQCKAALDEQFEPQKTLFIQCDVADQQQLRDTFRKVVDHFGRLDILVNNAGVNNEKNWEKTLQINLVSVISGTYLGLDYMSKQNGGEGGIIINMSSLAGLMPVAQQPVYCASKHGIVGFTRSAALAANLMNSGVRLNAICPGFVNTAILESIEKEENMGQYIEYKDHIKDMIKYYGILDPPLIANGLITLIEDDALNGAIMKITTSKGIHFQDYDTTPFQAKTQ
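NADH formation kinetics: reaction with 30 uM PGE2 and 1 mM NAD+ (final), 20 nM enzyme, Tris-HCl pH 8 with Tween 20, after 15 min compound preincubation at room temperature. Fluorescence change, last versus first of five reads.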
IMPase Li inh – membrane-permeable IMPase blocker, potentiated with lithium | CHO-M1 cells, IP1 TR-FRET (IP-One), carbachol + lithium | Potency, µM (top dose mostly 59.4 µM), without a hit: at the highest dose activity, negative = IMPase inhibition, hits mostly inhibitors | hit rate 0.35% among 210,000 | AID 1457; active = well fitted curve in the direction sought with a large enough effect; inconclusive = small, poorly fitted or top-dose-only effect, or another doubt; inactive = no such curve, though single readings can be large; an effect the other way counts as inactive or inconclusive;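 note: IP1 builds up when IMPase is blocked and the TR-FRET signal falls; potency is the fitted concentration of half-maximal effect; plate controls were basal vehicle for no effect and high inhibitor control for full effect; nearly all actives have a fitted effect of over 50% in size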
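CHO cells stably expressing M1 receptor (2000/well) were cultured 16–30 h, then exposed to compounds with a small lithium addition for 30 min at 37C. IP1 was measured by TR-FRET competition; AC50 from Hill fits.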
PNC inhibitor – perinucleolar compartment assembly inhibition. PC3M PTB-GFP, PNC prevalence imaging, 16 h; active compounds read low. activity change (PNC), negative = inhibition, % at 10 µM. hit rate 3.1% among 140,000. AID 2417;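 active = readout at or below -70, meaning at least 70% loss of cells showing the perinucleolar compartment, a nuclear body marking cancer cells; inconclusive = readout between -30 and a set limit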;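 note: plate controls were DMSO wells for no effect and camptothecin positive control wells for full effect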
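Read-out is percentage of cells bearing a perinucleolar compartment, from automated 20x imaging of fixed, Hoechst-stained PC3M PTB-GFP cells. Cells were seeded 4 h, then exposed 16 h to compound (23 nl of library stock) in duplicate plates.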
ALDH1A1 inh – blocks purified human ALDH1A1 activity | Purified ALDH1A1, NADH fluorescence, propionaldehyde substrate | hit rate 7.3% among 220,000 | P00352 | Potency, µM (series often up to 75.3 µM), for inactives: top-dose activity, negative = inhibition, hits mostly inhibitors;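 note: potency is the fitted concentration of half-maximal effect; plate controls were no enzyme wells and a reference inhibitor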
Target sequence (P00352 whole entry, looked up): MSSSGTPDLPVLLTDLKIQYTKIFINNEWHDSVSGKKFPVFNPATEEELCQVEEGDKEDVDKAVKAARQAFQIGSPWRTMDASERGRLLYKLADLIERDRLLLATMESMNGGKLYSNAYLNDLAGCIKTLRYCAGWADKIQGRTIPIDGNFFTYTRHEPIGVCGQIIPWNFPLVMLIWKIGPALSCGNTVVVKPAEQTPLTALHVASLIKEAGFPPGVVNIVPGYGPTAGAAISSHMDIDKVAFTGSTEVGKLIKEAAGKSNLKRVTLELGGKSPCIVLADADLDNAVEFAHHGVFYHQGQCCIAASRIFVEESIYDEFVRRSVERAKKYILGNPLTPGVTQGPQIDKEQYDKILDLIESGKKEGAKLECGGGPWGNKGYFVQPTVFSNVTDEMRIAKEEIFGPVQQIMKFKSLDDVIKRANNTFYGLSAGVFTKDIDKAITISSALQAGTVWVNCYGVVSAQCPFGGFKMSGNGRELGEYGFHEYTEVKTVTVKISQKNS
* = called active by the depositor; ? = inconclusive; . = not tested or not shown; [ ] = remark or other dose. Unless noted, calls come from the whole dose curve; as a rule, active = well fitted inhibition curve with a large enough effect (not every such curve was filed as active); inconclusive = small, poorly fitted or top-dose-only effect, or another doubt; inactive = no such curve, though single readings can be large or run the other way. Unless noted, % is set by controls: 0 for no effect and ±100 for the full control effect.

SMILES | 12-hLO inh | IMPase cell inh | HPGD block | IMPase Li inh | PNC inhibitor | ALDH1A1 inh
Cn1c(Oc2ccc(F)cc2)nc2c1c(=O)n(Cc1ccccc1Cl)c(=O)n2C | . | 19 | . | . | . | .
O=C(c1ccc(F)cc1)N1CCN(c2ccc([N+](=O)[O-])c(N3CCCCC3)c2)CC1 | -15% | 5 | . | . | ? | 5%
O=C(O)C[C@H](Cc1ccc2c(c1)OCO2)C(=O)O | -8%[11.4 µM] | . | -3% | -17% | . | 8%[13.5 µM]
O=C(CCc1n[nH]c(=O)[nH]c1=O)N1CCCCC1 | 1% | -8 | -19% | 1%[38.3 µM] | -15 | 4.5µM*
CCOC(=O)c1cc(NC(=O)c2ccc(C)cc2)c(=O)n2c1oc1ccc(Cl)cc12 | . | 0 | . | . | . | .
O=C(O)CCCNC(=O)c1ccc(NC(=O)Cc2ccc(Cl)cc2)cc1 | . | . | . | -18% | . | -3%
O=C(NC(=S)Nc1cccc2ncccc12)c1ccccc1 | . | . | . | -4% | . | 14µM*
CC(=O)CCc1ccc(OC(=O)c2cccnc2)cc1 | -2% | -1 | -8% | -4% | -100* | 4%
Cc1ccc(-n2c(Cc3cccn3C)nnc2SCC(=O)Nc2nnc(C)s2)cc1 | -9% | -16 | -10% | -1%[38.3 µM] | 5 | 6%
COc1ccc(/C(C)=C2\SC(=S)N(CCC(=O)O)C2=O)cc1 | -13% | -3 | -27% | 13%[38.3 µM] | 21 | -9%
CCCc1ccc(/C=C2\C(=O)c3ccccc3C(O)=C2C(=O)OCC)cc1 | -22% | 9 | 4.5µM* | 34%[38.3 µM] | ? | ?
O=S1(=O)CC(O)C(NCc2ccco2)C1 (stereo not drawn) | 2% | -9 | -2% | 28%[38.3 µM] | -26 | 2%
CC(CCc1ccccc1)NC(=O)CN1CCSc2ccccc21 (stereo not drawn) | . | . | . | -7% | . | 13µM*
Cc1cc(SCC(=O)Nc2ccc(Cl)cc2)nc2ccccc12 | . | 5 | . | . | . | .
CCCN1C(=O)S/C(=C\c2ccc(N3CCOCC3)cc2C)C1=O | -3% | 2 | -11% | 5%[38.3 µM] | -14 | 1.6µM*
CNC1C(O)[C@@H]2OC(O[C@@H]3C(O)C(O)C(N)C[C@H]3N)C(N)C[C@H]2O[C@H]1O[C@@H]1OC(CO)C(N)C(O)C1O (stereo partly drawn) | -3% | . | -2% | 24% | . | 0%
O=C(NCc1ccco1)c1sc2cc(Cl)ccc2c1Cl | -19% | ? | 16µM* | 6% | -11 | 20µM*
CC1=C(C(=O)Nc2ccccc2)C(CC(C)C)n2nc(SCc3ccccc3C)nc2N1 (stereo not drawn) | . | 0 | . | . | . | .
O=c1c(Cl)c(NCC2CCCO2)cnn1C12CC3CC(CC(C3)C1)C2 (stereo not drawn) | . | . | . | 12% | . | 18µM*
Cc1ccc(-c2nc(NC(=O)CSc3ncnc4sc5c(c34)CCC(C)C5)ns2)cc1 (stereo not drawn) | . | 3 | . | . | . | .
O=C(c1ccccc1)c1ccccc1N1C(=O)C=CC1=O | . | . | . | . | . | 3.2µM*
NC(=O)N/N=C\c1cc(Br)ccc1O | 1% | . | -21% | -9% | 7 | -3%
CCCCC/C=C\C/C=C\C/C=C\CCCCC(=O)NC(C)C(=O)O (stereo not drawn) | -1% | . | -1% | 9% | . | -2%
Cc1ccc(SC(C)C(=O)NCc2ccncc2)cc1 (stereo not drawn) | . | . | . | 20% | . | -3%
N#CC(c1ccc(Cl)nn1)c1ccc(Cl)cc1Cl (stereo not drawn) | -3% | 9 | -6% | 26%[38.3 µM] | 4 | 6.3µM*
SMILES | 12-hLO inh | IMPase cell inh | HPGD block | IMPase Li inh | PNC inhibitor | ALDH1A1 inh
COc1ccc(O)c(-c2[nH]ncc2C(=O)c2ccccc2C)c1 | -19% | 5 | -11% | 16%[38.3 µM] | 4 | 13µM*
O=C(Cc1cccs1)NC1CCCC1 | . | . | . | 0% | . | 12%
COc1ccc(S(=O)(=O)N(CC(=O)NCc2ccc(C)cc2)c2ccc(Cl)cc2)cc1 | . | -6 | . | . | . | .
CN1C(=O)CC(C(=O)Nc2ccc(C(=O)O)cc2)SC1=Nc1ccc(Cl)cc1 (stereo not drawn) | . | -1 | . | . | . | .
COc1ccc(-c2nnc3ccc(SCC(=O)N4CCOCC4)nn23)cc1 | 0% | -2 | -10% | 7%[38.3 µM] | 7 | -9%
CN(C)/N=N/c1nc[nH]c1C(N)=O | -4% | . | -21% | 40% | . | ?
CC[C@H](C)[C@@H](C(=O)N1CCNCC1)n1cc([C@@H](N)CO)nn1 | . | . | . | -6% | . | -1%
O=C(c1ccc(F)cc1)[C@@H]1[C@@H](C(=O)c2ccccc2)[C@@]2(C(=O)Nc3ccccc32)[C@H]2c3ccccc3C=CN12 | -18% | 17 | -19% | 14% | -5 | 20µM*
CCOC(=O)C1CCCN(Cc2ccc3c(c2)OCO3)C1 (stereo not drawn) | -6% | ? | 6% | 11% | 11 | 13µM*
Cc1ccc(/C=N/n2c(COc3ccccc3)n[nH]c2=S)o1 | . | . | . | 2% | . | 11%
NNC1=N[C@H]2CS(=O)(=O)C[C@H]2S1 | -4% | -5 | 3% | -5% | -13 | 15%
COCCN1Cc2cccc(C(=O)Nc3cc(C)cc(C)c3)c2C1=O | -3% | 7 | -26% | 0%[38.3 µM] | -85* | ?
O=C(Nc1ccn(Cc2ccc(Cl)cc2)n1)c1ccc2c(c1)OCO2 | -22% | -2 | -20% | 4%[38.3 µM] | -82* | ?
Cc1ccc(-c2cc(-c3ccccc3C)[nH]n2)c(O)c1 | -29% | 10 | 10µM* | 24% | 26 | 1%
COC(=O)N1CCC2(CC1)CN(c1ccccn1)C2 | 3% | . | 0% | 21% | . | ?
NC(=S)NNc1cc(Cl)cc(Cl)c1 | ? | 8 | -14% | 11%[38.3 µM] | -9 | 2µM*
O=C(O)c1cccc(NC(=S)N/N=C/c2cccnc2)c1 | . | . | . | -2% | . | 25µM*
CCN(CC(=O)NC1CCCCCC1)S(=O)(=O)c1ccccc1 | -4% | -2 | -10% | 17%[38.3 µM] | -80* | 1%
CCOc1ccc(N=Nc2c(=O)[nH]n3c(=O)cc(C)[nH]c23)cc1 | -1% | 22 | 40µM* | 27%[38.3 µM] | 7 | -2%
COc1ccc(-c2csc3c2[N+]2=CCC=C2C3=O)cc1 | -7%[11.4 µM] | . | -5% | -3% | . | -10%[13.5 µM]
O=CNCCCc1nc2ccccc2n1Cc1ccccc1 | -1% | 0 | -6% | 1%[38.3 µM] | ? | 22µM*
Cc1ccccc1-n1c(SCC(=O)c2cc(C)n(C)c2C)nnc1-c1cccnc1 | 1% | 5 | 25µM* | 28%[38.3 µM] | -5 | ?
CC(C)(C)c1ccc2c(c1)N(CC(=O)O)C(=O)CO2 | 1% | 6 | -4% | -5%[38.3 µM] | 8 | 3.2µM*
CCOc1cc(C2c3c(oc4ccc(F)cc4c3=O)C(=O)N2Cc2ccco2)ccc1O (stereo not drawn) | . | 5 | . | . | . | .
CCOc1ccc(S(=O)(=O)N(CC(=O)N/N=C/c2ccc(-c3ccc([N+](=O)[O-])cc3)o2)c2ccccc2)cc1 | -19% | 0 | -21% | -26%[38.3 µM] | 47 | 25µM*
